The text below walks through data of PubChem BioAssay (Tox21).

Molecules are shown by their SMILES. Results filed as inconclusive are left out. Unmarked numbers belong to inactive results. Activity calls are given as the source filed them. Calls follow the shape of the full dose curve.
% is scaled to controls: 0 for no effect and ±100 for the full control effect.

Chain of Progesterone receptor (Homo sapiens) (P06401 whole entry, looked up): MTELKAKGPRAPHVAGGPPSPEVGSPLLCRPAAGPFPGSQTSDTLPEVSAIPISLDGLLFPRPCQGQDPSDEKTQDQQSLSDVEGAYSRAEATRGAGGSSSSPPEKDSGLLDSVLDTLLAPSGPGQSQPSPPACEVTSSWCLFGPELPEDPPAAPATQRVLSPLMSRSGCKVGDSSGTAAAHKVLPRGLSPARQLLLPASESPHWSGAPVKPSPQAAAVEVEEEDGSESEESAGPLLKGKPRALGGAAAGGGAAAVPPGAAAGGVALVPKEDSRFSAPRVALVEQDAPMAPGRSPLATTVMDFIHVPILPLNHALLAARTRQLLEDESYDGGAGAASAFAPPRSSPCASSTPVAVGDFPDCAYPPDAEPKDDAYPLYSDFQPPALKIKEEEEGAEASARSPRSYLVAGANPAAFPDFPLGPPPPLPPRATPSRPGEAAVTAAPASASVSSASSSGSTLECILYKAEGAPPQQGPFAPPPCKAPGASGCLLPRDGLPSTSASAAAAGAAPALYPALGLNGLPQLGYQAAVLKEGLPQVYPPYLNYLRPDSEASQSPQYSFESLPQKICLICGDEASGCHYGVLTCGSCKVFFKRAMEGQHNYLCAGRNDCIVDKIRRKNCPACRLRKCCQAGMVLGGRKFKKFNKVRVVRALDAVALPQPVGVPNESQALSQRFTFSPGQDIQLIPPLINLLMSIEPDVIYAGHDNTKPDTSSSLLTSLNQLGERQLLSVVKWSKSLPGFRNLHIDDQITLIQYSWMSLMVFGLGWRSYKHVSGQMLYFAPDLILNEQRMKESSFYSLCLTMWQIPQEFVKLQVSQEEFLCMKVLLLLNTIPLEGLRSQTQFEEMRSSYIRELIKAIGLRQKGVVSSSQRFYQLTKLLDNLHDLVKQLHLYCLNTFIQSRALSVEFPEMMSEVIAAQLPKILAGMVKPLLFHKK

This assay addresses Progesterone receptor (Homo sapiens) (UniProt P06401). The experiment in a line: qHTS assay to identify small molecule agonists of the progesterone receptor (PR) signaling pathway (AID 1346784). Also: nearly all actives have a fitted effect of over 30% in size. Particulars: PR-UAS-bla HEK293T, beta-lactamase FRET ratio, 16 h; series mostly up to 92.4 µM; activation: at the top concentration. The source says:
U.S. Tox21 Program National Center for Advancing Translational Sciences [NCATS] NIH Chemical Genomics Center [NCGC] U.S. Environmental Protection Agency [EPA] National Institutes of Environmental Health Sciences [NIEHS] National Toxicology Program [NTP] U.S. Food and Drug Administration [FDA] […] Endocrine disrupting chemicals (EDCs) and their interactions with steroid hormone receptors like PR causes disruption of normal endocrine function. To identify the compounds that activate PR signaling, a PR-UAS-bla GripTite cell line i.e. PR-UAS-bla HEK 293T (Invitrogen, Carlsbad, CA, USA) containing a beta-lactamase reporter gene under the control of an Upstream Activator Sequence (UAS) was used to screen Tox21 10K compound library.
Tox21 Assay Protocol Summary: PR-UAS-bla HEK 293T cells were dispensed at 3,000 cells/5 uL of assay medium containing 2% charcoal stripped FBS per well into black wall/clear-bottom 1536-well plates using a Multidrop Combi (ThermoFisher Scientific, Waltham, MA) dispenser. After the assay plates were incubated at a 37C and 5% CO2 for 6hr, 23 nL of compounds dissolved in DMSO, positive controls or DMSO only was transferred to the assay plate by a Pintool station (Kalypsys, San Diego, CA). The plates were incubated at 37C and 5% CO2 for 16hr. Then 1 uL of LiveBLAzer B/G FRET substrate was added using a BioRAPTR FRD (Flying Reagent Dispenser, Aurora Discovery, San Diego, CA). After the plates were incubated at room temperature for 2 hours, fluorescence intensity was measured by an Envision plate reader (PerkinElmer, Shelton, CT).
As to `COc1cnc(OC)n2nc(NS(=O)(=O)c3c(OCC(F)F)cccc3C(F)(F)F)nc12`, the “activation” value is -2.18%.
For the compound `CC(C)N(C(=O)SC/C(Cl)=C/Cl)C(C)C`, the “activation” value is -0.543%.
The same measure, in the same setting: next, `CN(C)CCc1c[nH]c2ccccc12`: 1.31%; `CCCN`: -0.0763%.
The same measure, in the same setting: in the case of `CC(=O)O.CC(=O)O.CC(=O)O.CC(=O)O.CC(=O)O.CC(=O)O.CC(=O)O.O.O.[Cr].[Cr].[Cr]` it was 0.115%; in that of `Clc1c(Cl)c(Cl)c(Cl)c(Cl)c1Cl`, -0.806% [at 8.39 µM].
As for `CCN(CC)C(=S)S`, the Potency entry is “inactive”.
Consider `CCC1(CC)C(=O)N=C(O)NC1=O`, for which the “activation” value is -0.194%.
The same measure, in the same setting: next, `C#CCC1=C(C)C(OC(=O)C2C(C=C(C)C)C2(C)C)CC1=O` (stereo not given): 0.907%; `CCC1COC(Cn2cncn2)(c2ccc(Cl)cc2Cl)O1` (stereo not given): 3.1%.
On the same count and under the same terms, in the case of `CN` it was 0.433%; in that of `Oc1ccc(Cl)c(Cl)c1`, 5.84%; in that of `CCNc1nc(NC(C)C(C)C)nc(SC)n1` (stereo not given), 0.0919%.
On the same count and under the same terms, next, `CCCCCCCCCCCCCCn1cc[n+](C)c1`: 0.969%.
Take `CCN(CC)CCc1c[nH]c2ccccc12`: the “activation” value was 4.39%.
`CCC(C)Br` (stereo not given): the “activation” value is -0.378%.
Same read-out and setting: next, `CN1C(=O)[C@@H](NC(=O)c2cc3ccccc3[nH]2)N=C(c2ccccc2)c2ccccc21`: 4.6% [at 42.5 µM]; `ClC1(Cl)C2(Cl)C3(Cl)C4(Cl)C(Cl)(Cl)C5(Cl)C3(Cl)C1(Cl)C5(Cl)C24Cl` (stereo not given): 1.05%; `ClSC(Cl)(Cl)Cl`: 0.687%.
Same read-out and setting: in the case of `CC[N+]1(CC)CCC(OC(=O)C(O)(c2ccccc2)c2ccccc2)C1` (stereo not given) it was -1.41% [at 42.5 µM].
On to `Cc1cccc(Cc2cnc[nH]2)c1C`, for which the “activation” value was 4.72% [at 42.5 µM].
Still for that read-out and setting: in the case of `CCOP(=S)(OCC)Oc1cc(C)nc(N(CC)CC)n1` it was 4.95%.
Same read-out and setting: in the case of `CC(C)C(Br)C(=O)NC(N)=O` (stereo not given) it was -0.722% [at 42.5 µM]; in that of `CC(=O)[O-].CC(=O)[O-].O.O.[Zn+2]`, -1.75%; in that of `CCOP(=O)(OCC)Oc1cc(C)nc(C(C)C)n1`, -2.14%.
Same read-out and setting: in the case of `O=C(N[C@H]1N=C(c2ccccc2F)c2cccc3c2N(CC3)C1=O)c1cc2ccccc2[nH]1` it was -0.77% [at 42.5 µM].
Consider `O=C(CCCCl)c1ccc(F)cc1`, for which the “activation” value is -0.554% [at 42.5 µM].
On the same count and under the same terms, in the case of `CSC(C)(C)/C=N/O` it was -0.374%; in that of `Nc1cc(Cl)ccc1Cl`, 0.203%.
The same measure, in the same setting: in the case of `CCOC(=O)CCN(SN(C)C(=O)Oc1cccc2c1OC(C)(C)C2)C(C)C` it was 9.1%; in that of `OCC(Br)CBr` (stereo not given), -0.236%.
On the same count and under the same terms, in the case of `O=[N+]([O-])c1cccc2cccc([N+](=O)[O-])c12` it was 4.07%.
Consider `N#CSCc1ccccc1`, for which the “activation” value is -2.44%.
On the same count and under the same terms, next, `Oc1ccc([C@H]2CNCc3c2ccc(O)c3O)cc1O`: -0.584% [at 42.5 µM]; `COP(=O)(OC)O/C(=C\Cl)c1cc(Cl)c(Cl)cc1Cl`: -0.0345%.
Same read-out and setting: in the case of `COP(=S)(NC(C)C)Oc1ccc(C)cc1[N+](=O)[O-]` (stereo not given) it was 0.595%.
Turning to `CC(Cc1ccc(O)cc1)NCC(O)c1cc(O)cc(O)c1` (stereo not given), the “activation” value is 1.11% [at 42.5 µM].
The same measure, in the same setting: in the case of `c1csc(-c2ccc(-c3cccs3)s2)c1` it was 10.3%.
Same read-out and setting: next, `CN=C=O`: -1.35%; `Clc1ccc(C(Cl)(Cl)Cl)cc1Cl`: -0.0236%.
